NS1 function inh = blocks influenza NS1 protein function; Potency, µM (titrated, usually from 46.1 µM); 0.4% of 270,000 active; AID 2326; calls by dose curve; further: actives are rising curves; nearly all actives have a fitted effect of over 50% in size
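Compounds were scored for reversing the slow growth caused by influenza A NS1 in S. cerevisiae, measured by optical density at 600 nm. Assay medium contained 2% galactose at pH 6.0; NS1-free yeast of the same strain were the positive control.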
Pf growth 96h = P. falciparum growth inhibition at 96 hours. P. falciparum luciferase reporter growth, 96 h. Potency, µM (titrated, usually from 28.7 µM), hits mostly inhibitors. 6.9% of 320,000 active
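Readout is luminescence from an integrated firefly luciferase in P. falciparum. Red cells, 2% hematocrit and 0.05% parasitemia final, were cultured with compound through two parasite generations (96 hours) at 37 C, 5% CO2.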
Giardia FBPA inh = Giardia lamblia aldolase inhibition | 0.71% of 290,000 active | A8B2U2 | purified Giardia FBPA | AID 2451 | Potency, µM (top dose mostly 59.6 µM), actives largely listed as inhibitors; further: nearly all actives have a fitted effect of over 55% in size
Target sequence (A8B2U2 whole entry, looked up): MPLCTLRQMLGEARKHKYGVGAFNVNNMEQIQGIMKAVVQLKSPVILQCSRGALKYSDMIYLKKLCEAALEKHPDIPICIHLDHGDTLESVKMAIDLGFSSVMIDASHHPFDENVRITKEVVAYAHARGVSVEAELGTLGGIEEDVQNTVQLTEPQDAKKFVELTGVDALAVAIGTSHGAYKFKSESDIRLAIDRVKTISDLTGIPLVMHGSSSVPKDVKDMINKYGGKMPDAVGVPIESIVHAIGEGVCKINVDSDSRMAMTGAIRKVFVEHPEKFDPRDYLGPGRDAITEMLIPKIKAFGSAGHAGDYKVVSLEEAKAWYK
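40 nM FBPA preincubated 10 min at RT with compound (up to 57.5 uM final), then substrate plus GAPDH/TPI/NAD/arsenate coupling and diaphorase/resazurin added. Fluorescence read after 20 min at RT, 525/598 nm.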
Shiga inhibitor = inhibitors of Shiga toxin in Vero cells; Vero cells, Shiga toxin protein synthesis inhibition reporter; inhibition, % at 38.7 µM; AID 2315; 9.2% of 290,000 active; in the data active means inhibition mostly above about 28%, no sharp cut-off; inactive means mostly below about 43%
CHX counter = affects cycloheximide protein synthesis inhibition readout, counter-screen; cell reporter, cycloheximide protein synthesis inhibition counterscreen; max response, %; 12% of 300,000 active; AID 2314; in the data active means max response mostly above about 13%, no sharp cut-off; inactive means mostly below about 14%; further: read at 38.3 µM for the half of the compounds with a filed dose
Pf growth 48h = inhibits P. falciparum growth in the first generation, 48 h. 5.9% of 310,000 active. Potency, µM (top dose mostly 28.7 µM), most hits filed as inhibitors. AID 504832. P. falciparum luciferase growth in erythrocytes, 48 h
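Read-out is firefly luciferase luminescence from an integrated reporter in P. falciparum, so falling signal marks reduced parasite growth. Infected erythrocytes were at 2% hematocrit and 0.1% parasitemia (final) in Albumax-supplemented RPMI 1640.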
A number is an active result; [ ] = another dose, or the depositor's remark. In the library only some 21% were active in any assay of this set; here they are far more common. Unless noted, the call rests on the fitted dose curve; in most records, active means well fitted curve in the direction sought with a large enough effect; inconclusive means small, poorly fitted or top-dose-only effect, or another doubt; inactive means no such curve, though single readings can be large; an effect the other way counts as inactive or inconclusive.

For CC(OC(=O)C1CC1C)C(=O)Nc1ncc(Cl)cc1Cl (stereo unspecified) the results were Pf growth 96h inactive and Pf growth 48h inactive.
Cc1ccc(S(=O)(=O)N(C)CC(=O)NCCCn2ccnc2)cc1 was read as NS1 function inh inactive, Pf growth 96h inactive, Giardia FBPA inh inactive, Shiga inhibitor inactive, CHX counter inactive and Pf growth 48h inactive.
CC(=O)c1ccccc1NC(=O)CCNC(=O)c1ccco1 was read as NS1 function inh inactive, Pf growth 96h inactive, Giardia FBPA inh inactive, Shiga inhibitor inactive, CHX counter 18 and Pf growth 48h inactive.
Screening COc1ccc(-c2nc3cnc(N4CCOCC4)nc3n(C3CC3)c2=O)cc1 returned Giardia FBPA inh inactive.
For Cc1cc(C)cc(Nc2ccc([N+](=O)[O-])nc2[N+](=O)[O-])c1 the results were NS1 function inh inactive, Pf growth 96h inconclusive, Giardia FBPA inh inactive, Shiga inhibitor inactive, CHX counter inactive and Pf growth 48h inconclusive.
Screening Cn1c(=O)c2c(nc(NCCc3ccccc3)n2CC(=O)NCCc2ccccc2)n(C)c1=O returned NS1 function inh inconclusive, Pf growth 96h 13µM, Giardia FBPA inh inactive, Shiga inhibitor inactive, CHX counter inactive and Pf growth 48h inactive.
C=C(C)CC1(c2ccccc2)Oc2ccccc2-c2nc3cc(Cl)c(Cl)cc3nc21 (stereo unspecified) was read as Giardia FBPA inh inactive[12.9 µM].
For c1ccc(CCn2nnnc2CN2CCc3ccccc32)cc1 the results were NS1 function inh inactive, Pf growth 96h inactive, Giardia FBPA inh inactive, Shiga inhibitor inactive, CHX counter inactive and Pf growth 48h inconclusive.
Screening COc1ccccc1/C=N/NC(=O)CC(=O)NCc1ccccc1 returned Pf growth 96h inconclusive, Giardia FBPA inh 18µM, Shiga inhibitor inactive, CHX counter inactive and Pf growth 48h inactive.
CCOC(=O)CCCCC1=CC2=CC(=O)C(C)(O)C(=O)C2=CO1 (stereo unspecified) was read as Giardia FBPA inh inactive[12.9 µM].
O=C(CCC(=O)Nc1ccccc1)N/N=C/c1ccco1 was read as NS1 function inh inactive, Pf growth 96h inactive, Giardia FBPA inh inactive, Shiga inhibitor inactive, CHX counter inactive and Pf growth 48h inactive.
Screening COC(=O)c1cc(NC(=O)c2c(C)noc2C)ccc1N1CCOCC1 returned NS1 function inh inactive, Pf growth 96h inactive, Shiga inhibitor inactive, CHX counter inactive and Pf growth 48h inactive.
`CN1CCN(C(=O)CN2C(=O)CC(C)(C)S(=O)(=O)c3ccccc32)CC1` gave NS1 function inh inactive, Giardia FBPA inh inactive, Shiga inhibitor inactive and CHX counter inactive.
Screening CC1CCN(Cc2nc(-c3ccccc3)no2)CC1 returned NS1 function inh inactive, Pf growth 96h inactive, Giardia FBPA inh inactive, Shiga inhibitor inactive, CHX counter 23 and Pf growth 48h inactive.
Screening CCCCCCC1=Cc2cc(OC)c(OC)cc2C(C(C(C)=O)C(=O)OCC)O1 (stereo unspecified) returned Giardia FBPA inh inactive[12.9 µM].
O=C(CN1CCN(C(=O)CCC(=O)N2CCC(c3ccccc3)=N2)CC1)Nc1ccc(F)cc1 was read as Pf growth 96h inactive and Pf growth 48h inactive.
Screening Cc1ccc(NC(=O)CCN2C(=O)C3C4CCC(C4)C3C2=O)cc1Cl (stereo unspecified) returned NS1 function inh inactive, Pf growth 96h inactive, Giardia FBPA inh inactive, Shiga inhibitor inactive, CHX counter 25 and Pf growth 48h inactive.
`Cc1c(/C=C/C(=O)c2ccccc2)cnn1C` gave NS1 function inh inactive, Pf growth 96h inactive, Shiga inhibitor 180, CHX counter 53 and Pf growth 48h inactive.
For CN(C)C(=O)NC(Nc1cccc([N+](=O)[O-])c1)C(Cl)(Cl)Cl (stereo unspecified) the results were Pf growth 96h inactive, Giardia FBPA inh inactive, Shiga inhibitor inactive, CHX counter inactive and Pf growth 48h inconclusive.
For NC(=O)c1nsc(C(=O)N(CC(=O)NC2CCCC2)c2cnc3ccccc3c2)c1N the results were NS1 function inh inactive, Pf growth 96h inconclusive, Giardia FBPA inh inactive, Shiga inhibitor inactive, CHX counter inactive and Pf growth 48h inactive.
`CNC(=O)CSc1nc(SC)ns1` gave Pf growth 96h inactive, Giardia FBPA inh inactive, Shiga inhibitor inactive, CHX counter inactive and Pf growth 48h inactive.
For COC(=O)c1ccc(C(=O)NN)cc1 the results were NS1 function inh inactive, Pf growth 96h inactive, Giardia FBPA inh inactive, Shiga inhibitor inactive, CHX counter inactive and Pf growth 48h inactive.
`CCOC(=O)c1cc(-c2ccccc2)nc2nc(N3CCCCC3)sc12` gave NS1 function inh inactive, Pf growth 96h inactive, Giardia FBPA inh inactive, Shiga inhibitor inactive, CHX counter inactive and Pf growth 48h inactive.
CCCCCN=c1ccn(Cc2ccccc2)c2ccccc12 was read as Giardia FBPA inh inactive.
For COc1ccc(NC(=O)c2cccs2)cc1OC the results were NS1 function inh inactive, Pf growth 96h inactive, Giardia FBPA inh inactive, Shiga inhibitor inactive, CHX counter 18.8 and Pf growth 48h inactive.
Screening Cc1c(Cc2ccccc2)c(=O)oc2cc(OCc3ccc(C(=O)O)cc3)ccc12 returned NS1 function inh inactive, Pf growth 96h inactive, Giardia FBPA inh inactive, Shiga inhibitor inactive, CHX counter inactive and Pf growth 48h inactive.
Screening Cc1ccc(N(CC(=O)NCc2ccc(F)cc2)S(=O)(=O)c2cccs2)cc1 returned NS1 function inh inactive, Pf growth 96h 4.7µM, Giardia FBPA inh inactive, Shiga inhibitor inactive and CHX counter inactive.
`Cc1cc(C)cc(NC2=C(N)C(=O)c3ccccc3C2=O)c1` gave NS1 function inh inactive, Pf growth 96h inactive, Giardia FBPA inh inactive, Shiga inhibitor 121.5, CHX counter 42.6 and Pf growth 48h inconclusive.
Screening CCc1cc(C(=O)Nc2cc(S(=O)(=O)N(CC)CC)ccc2N2CCN(C)CC2)sc1C returned Pf growth 96h 2.6µM and Pf growth 48h inconclusive.
`Brc1ccccc1-c1nnc(SCc2nc3ccccc3s2)o1` gave NS1 function inh inactive, Pf growth 96h inactive, Giardia FBPA inh inactive, Shiga inhibitor 101, CHX counter 53 and Pf growth 48h inactive.
Screening O=S(=O)(Nc1cccc2ccccc12)c1cccs1 returned NS1 function inh inactive, Pf growth 96h inactive, Shiga inhibitor inactive, CHX counter 9.3 and Pf growth 48h inconclusive.

Screens as filed in PubChem BioAssay.
